Screening data from PubChem.
dFosB act-1: mouse delta FosB homodimer activation. 340,000 tested, 0.99% active. activation, % at 25 µM. P13346. purified delta FosB, TAMRA-CDK5 oligo fluorescence polarization; percent of positive-control signal above neutral wells;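 active = mean activation above about 17%, with every replicate also reaching it, limit read from the data, passing the limit was not always enough; inconclusive = only one of the two conditions met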
Target sequence (P13346 whole entry, looked up): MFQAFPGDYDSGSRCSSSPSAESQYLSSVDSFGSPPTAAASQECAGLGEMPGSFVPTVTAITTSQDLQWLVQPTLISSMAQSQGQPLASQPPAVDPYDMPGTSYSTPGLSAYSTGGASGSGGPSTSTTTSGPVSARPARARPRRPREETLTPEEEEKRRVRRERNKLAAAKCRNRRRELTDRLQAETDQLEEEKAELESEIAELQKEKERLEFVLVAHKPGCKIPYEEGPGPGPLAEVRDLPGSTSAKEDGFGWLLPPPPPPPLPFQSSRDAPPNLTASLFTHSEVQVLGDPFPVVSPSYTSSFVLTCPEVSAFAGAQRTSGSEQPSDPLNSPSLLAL
SIRT5 block: blocks human SIRT5 desuccinylation of peptide; Q9NXA8; AID 652115; Purified SirT5, succinyl-peptide AMC, trypsin-coupled fluorescence; 330,000 tested, 1.1% active; inhibition, % at 15 µM; in the data active = inhibition above about 15%; inconclusive = no clear call, values can overlap the other calls
Target sequence (Q9NXA8 whole entry, looked up): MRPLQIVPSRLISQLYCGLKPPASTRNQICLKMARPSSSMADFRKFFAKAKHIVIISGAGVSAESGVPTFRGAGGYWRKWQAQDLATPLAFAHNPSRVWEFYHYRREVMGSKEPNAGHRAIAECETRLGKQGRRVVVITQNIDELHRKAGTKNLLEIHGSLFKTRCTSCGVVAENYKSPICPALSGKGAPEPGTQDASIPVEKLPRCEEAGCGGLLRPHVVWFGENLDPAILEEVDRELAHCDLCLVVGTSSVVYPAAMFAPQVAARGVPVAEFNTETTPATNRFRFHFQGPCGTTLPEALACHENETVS
PvdQ inh: P. aeruginosa PvdQ acylase inhibition. inhibition, % at 10 µM. AID 488965. 340,000 tested, 0.063% active. purified PvdQ acylase, fluorescence plate reader; in the data active = inhibition above about 30%, passing the limit was not always enough; inconclusive = no clear call, values can overlap the other calls;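 note: 0% = vehicle neutral wells and 100% = reference inhibitor wells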
CDK5 p35 inh: inhibitors of human CDK5/p35 kinase | Q00535+Q15078 | Recombinant CDK5/p35, ADP-Glo luminescence, 60 min | inhibition, % at 10 µM | 330,000 tested, 0.01% active | AID 488839;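 active = highest replicate inhibition of at least 50% and at least 75% of replicates reaching 50%; inconclusive = only one of the two criteria met; inactive = both criteria failed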;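 note: plate controls were DMSO neutral control for no effect and GW8510 at 10 µM for full effect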
PglD DTNB: PglD (C. jejuni) enzyme inhibition; purified PglD enzyme, DTNB colorimetric CoA detection; 360,000 tested, 0.098% active; inhibition, % at 12.5 µM; AID 602405; in the data active = inhibition above about 16%, passing the limit was not always enough; inconclusive = no clear call, values can overlap the other calls
FGF22 binding: binders of recombinant human FGF22 by thermal shift. activity (Tm shift, normalised), % at 9.99 µM. Q9HCT0. 340,000 tested, 1.5% active. SYPRO orange fluorescence; percent of sucrose octasulfate shift, DMSO zero;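 active = mean Tm shift, scaled 0 neutral to 100 positive control, at about 1.3% or above, every replicate too, limit read from the data; inconclusive = no clear call, values can overlap the other calls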
dFosB act-2: delta FosB (mouse) homodimer activation. purified delta FosB, TAMRA-CDK5 oligo fluorescence polarization; normalised: neutral wells 0, positive control 100. 2,400 tested, under 10 active. shares compounds with dFosB act-1. activation, % at 24.9 µM. AID 588690;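 active = highest replicate activation at or above 34% and every replicate reaching that threshold; inconclusive = meets only one of the two criteria; inactive = meets neither criterion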;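 note: higher polarization means more probe DNA bound by delta FosB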
The depositor's hits bear a star; ? = inconclusive; / = no result shown. Sampled rows, rich in hits. Any-hit rate of the full collection: about 2.8%.

SMILES	dFosB act-1	SIRT5 block	PvdQ inh	CDK5 p35 inh	PglD DTNB	FGF22 binding	dFosB act-2
CNC(=O)CSc1nnc(-c2ccco2)n1-c1cccc(C)c1	8.7	0.3	-1.9	-0.5	9.6	-0.1	/
O=C(C[C@@H]1C=C[C@@H](NS(=O)(=O)c2ccc(F)cc2)[C@@H](CO)O1)NC1CCC1	/	6.7	/	/	1.5	-0.2	/
Cc1ccc(NC(=O)c2[nH]cnc2C(=O)NN)cc1	-2.6	-2.5	-10.4	1.6	4.9	0.1	/
C[C@H]1CN([C@@H](C)CO)C(=O)c2cccc(NC(=O)c3ccncc3)c2O[C@@H]1CN(C)C(=O)NC1CCCCC1	/	0.7	/	/	2.1	-0.5	/
CC/C(=N\NC(=O)CSCc1ccccc1Br)c1ccc2c(c1)OCCO2	20.3*	/	-10.6	-1.1	3.8	/	0.1
COc1cc(/C=N/NC(=O)c2cccnc2)ccc1OCC(=O)Nc1c(C)cc(C)cc1C	25.6*	/	-5.2	0.0	15.8	/	5.7
O=C(Cn1c(=O)n(CC(=O)NCc2ccccc2)c2ccccc21)NCc1ccccc1	24.5*	/	0.1	0.6	-2.4	/	-1.1
COCCNC(=O)C[C@H]1C[C@H]2c3cc(NC(=O)Nc4ccccc4)ccc3O[C@H]2[C@@H](CO)O1	/	2.7	/	/	1.6	-0.3	/
COc1ccc(-c2ccc([C@@H]3[C@H](C#N)N(C(=O)NC4CCCC4)[C@H]3CO)cc2)cc1	/	/	/	/	-0.5	0.6	/
Cc1ccc(Nc2nc(Nc3ccc(C)cc3)nc(SC3=NCCS3)n2)cc1	25.6*	/	-3.1	4.7	/	/	4.6
Cc1noc(C)c1NC(=O)Nc1ccc2c(c1)CC(=O)N([C@@H](C)CO)C[C@H](C)[C@@H](CN(C)S(=O)(=O)c1cccs1)O2	/	-3.2	/	/	-2.8	-0.4	/
O=C(C[C@H]1CC[C@@H](NC(=O)Nc2cccc(F)c2)[C@@H](CO)O1)NCC1CCCCC1	/	-0.3	/	/	2.3	-0.1	/
CCCC#Cc1ccc2c(c1)O[C@@H](CN(C)C(=O)Nc1ccc(OC)cc1)[C@H](C)CN([C@@H](C)CO)S2(=O)=O	/	9.6	/	/	-4.8	-0.5	/
NNc1nc(Nc2ccccc2)nc(Nc2ccccc2)n1	46.4*	3.0	-6.6	0.0	4.5	0.2	-6.8
COc1ccc(NC(=O)c2cc(-c3ccc4c(c3)OCO4)on2)cc1OC	32.9*	-37.0	1.8	-1.5	-4.4	0.2	2.0
C[C@H]1CN([C@@H](C)CO)C(=O)Cc2cc(NC(=O)CCN3CCOCC3)ccc2O[C@@H]1CN(C)CC1CCCCC1	/	/	/	/	-0.3	-0.1	/
Clc1ccc2[nH]c3c(NCCCN4CCOCC4)ncnc3c2c1	22.0*	/	3.9	-3.0	5.5	/	0.3
O=C(CSCc1ccc(Cl)cc1)N/N=C/c1c(Cl)cccc1Cl	26.9*	2.6	-6.9	0.7	-2.4	0.5	1.1
CC(C)NC(=O)C1CCN(C2CCN(C(=O)C3=CCCC3)CC2)CC1	1.7	2.0	-13.6	-1.6	/	0.2	/
Cc1nc(SCC(=O)NC(C)c2ccccc2)c2oc3ccccc3c2n1 (configuration not stated)	34.5*	/	-13.3	-1.0	2.1	/	3.1
O=C1c2ccccc2NC2(CCCC2)N1NS(=O)(=O)c1ccccc1	-2.3	-5.5	-1.4	0.5	/	0.2	/
Cc1oc2cc(O)ccc2c(=O)c1Oc1ccc(F)cc1	18.7*	-14.5	-1.2	-0.6	3.9	-0.2	3.0
O=C(OCc1ccc2c(c1)OCO2)c1ccc(S(=O)(=O)N2CCCCC2)cc1	35.1*	/	-15.7	-1.1	/	/	-5.2
CCCNC(=O)N1C[C@@H](C)[C@H](OC)CN(C)C(=O)c2cc(NS(=O)(=O)CC(F)(F)F)ccc2OC[C@@H]1C	/	-7.2	/	/	0.8	0.5	/
COc1ccc2c3c(n(C)c2c1)[C@@H](CO)N(C(=O)Nc1ccc(F)cc1)CC31CCN(C(=O)Cc2ccncc2)CC1	/	/	/	/	/	0.0	/
SMILES	dFosB act-1	SIRT5 block	PvdQ inh	CDK5 p35 inh	PglD DTNB	FGF22 binding	dFosB act-2
CCOc1ccccc1N1CC(C(=O)NCCc2ccc(S(N)(=O)=O)cc2)CC1=O (configuration not stated)	-2.3	/	-5.7	3.0	1.6	/	/
O=C(Cn1cnc2c(nnn2Cc2ccc(F)cc2)c1=O)Nc1ccc2c(c1)OCCO2	27.2*	0.1	-7.1	0.8	-5.3	0.0	-0.2
CO[C@@H]1CN(C)C(=O)c2ccc(NC(=O)C3CCOCC3)cc2OC[C@@H](C)N(CC2CCCCC2)C[C@H]1C	/	/	/	/	-0.1	0.0	/
O=C(c1cccc(F)c1)N1CC(=O)N2[C@@H](CO)[C@H](c3ccc(C4=CCCC4)cc3)[C@@H]2C1	/	0.1	/	/	/	/	/
C[C@@H]1CCCCO[C@H](CN(C)C(=O)Cc2ccccc2)[C@H](C)CN([C@@H](C)CO)C(=O)c2cc(NC(=O)Nc3cccc4ccccc34)ccc2O1	/	-3.0	/	/	-0.9	-0.8	/
COc1cc2c(cc1OC)CN(CC(=O)Nc1ccc(F)cc1F)CC2	-7.9	-1.0	-12.3	-0.2	9.4	0.0	/
O=[N+]([O-])c1ccccc1OCCOc1ccccc1[N+](=O)[O-]	23.2*	0.2	10.3	0.2	/	/	0.6
Nc1nonc1-n1nnc(C(=O)N/N=C/c2c(Cl)cccc2Cl)c1CSC1=NCCS1	26.6*	-4.8	-9.6	-0.8	-2.0	0.1	1.9
CC(=O)N1[C@H](CO)[C@@H](c2ccccc2)C12CN(C(=O)c1cnccn1)C2	/	1.6	/	/	/	0.0	/
CCOC(=O)C1(Cc2cccc(OC)c2)CCN(CC(O)CO)CC1 (configuration not stated)	0.9	6.6	-16.5	2.0	-0.5	0.2	/
Cc1ccc(S(=O)(=O)N(C)C[C@H]2Oc3ccc(NC(=O)Nc4ccc(C(F)(F)F)cc4)cc3C(=O)N([C@H](C)CO)C[C@@H]2C)cc1	/	-3.3	/	/	0.4	0.5	/
O=C(O)c1nn(CC(=O)N2CCN(S(=O)(=O)c3ccc(Cl)cc3)CC2)c(=O)c2ccccc12	30.1*	1.6	0.2	2.2	1.0	0.1	4.1
CCOC(=O)c1ccc(NC(=O)C(=O)NCc2ccc(/C=C(/C#N)C(=O)NCCOC)o2)cc1	23.5*	-2.0	5.9	0.3	/	-0.3	-2.4
COC(=O)c1ccc(NC(=O)Cn2cnc3c(nnn3-c3cccc(OC)c3)c2=O)cc1	36.8*	-4.3	10.6	-0.1	2.5	-0.1	-0.2
CCc1cc2ccc(OC)cc2nc1SCC(=O)Nc1cc(C)on1	110.8*	/	-16.5	0.9	-10.1	/	0.5
